UHRF1 MBD2 ctr – blocks human UHRF1 binding to methylated DNA; Q96T88; UHRF1 binding to methylated oligo, TR-FRET; inhibition, % at 4.4 µM; 370,000 compounds, 0.75% hits; AID 687016; in the data active means inhibition above about 21%;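 further: UHRF1 SRA domain binding a hemimethylated CpG hairpin DNA probe; 0% = median of test compound wells and 100% = reference inhibitor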
Target sequence (Q96T88 whole entry, looked up, the tested form may be a part): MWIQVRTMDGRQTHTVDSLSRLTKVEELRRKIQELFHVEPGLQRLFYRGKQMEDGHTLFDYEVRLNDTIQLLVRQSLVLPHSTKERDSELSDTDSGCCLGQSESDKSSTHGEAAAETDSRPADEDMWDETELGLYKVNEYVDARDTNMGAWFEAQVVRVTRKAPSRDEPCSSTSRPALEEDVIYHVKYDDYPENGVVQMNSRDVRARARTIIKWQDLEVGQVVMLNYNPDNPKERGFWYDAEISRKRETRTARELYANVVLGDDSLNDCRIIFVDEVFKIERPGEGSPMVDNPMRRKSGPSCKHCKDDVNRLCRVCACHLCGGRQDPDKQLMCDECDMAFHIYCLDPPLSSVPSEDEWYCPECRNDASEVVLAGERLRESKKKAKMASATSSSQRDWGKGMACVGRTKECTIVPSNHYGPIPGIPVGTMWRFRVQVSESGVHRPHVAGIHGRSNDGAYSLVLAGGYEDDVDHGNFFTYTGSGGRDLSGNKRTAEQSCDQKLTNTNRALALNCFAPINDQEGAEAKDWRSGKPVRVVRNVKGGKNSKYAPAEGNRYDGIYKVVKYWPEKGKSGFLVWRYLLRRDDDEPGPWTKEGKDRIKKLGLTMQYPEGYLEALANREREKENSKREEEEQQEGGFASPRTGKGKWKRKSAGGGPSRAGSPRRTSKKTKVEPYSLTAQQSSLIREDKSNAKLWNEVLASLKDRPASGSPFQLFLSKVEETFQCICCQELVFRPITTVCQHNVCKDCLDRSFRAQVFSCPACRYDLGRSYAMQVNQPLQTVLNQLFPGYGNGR
rCAG binder – r(CAG) repeat RNA binding | 370,000 compounds, 1.3% hits | TO-PRO-1 dye displacement fluorescence | inhibition, % at 3 µM;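 active means inhibition above the plate cutoff, the mean of all test compounds on that plate plus 3 SD, cut at about 35% in these data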;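 further: 0% = DMSO alone and 100% = 100 µM mitoxantrone as full dye displacement; higher means more dye released from RNA so lower well fluorescence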
PRMT1 FP inh – blocks human protein arginine methyltransferase 1 | recombinant PRMT1, activity-based probe fluorescence polarization | inhibition, % at 2.79 µM | Q99873 | AID 652257 | 370,000 compounds, 1.3% hits;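 active means inhibition above about 21% made by adding two undisclosed values, limit read from the data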
MBD2 inh – blocks human MBD2 binding to methylated DNA; AID 686964; inhibition, % at 4.4 µM; TR-FRET, MBD2 binding to methylated oligonucleotide; Q9UBB5; 370,000 compounds, 0.31% hits; in the data active means inhibition above about 13%
ABHD5 PLIN5 PPI – inhibitors of human ABHD5-perilipin-5 interaction. Q00G26+Q8WTS1. AID 602281. inhibition, % at 4 µM. Split G. princeps luciferase complementation, luminescence, 4 h. 360,000 compounds, 0.78% hits;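 active means inhibition above the mean inhibition across every tested compound plus 3 SD, cut at about 22% in these data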;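 further: 0% = DMSO only wells and the 100% control is not disclosed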
LEDGF integ inh – blocks HIV-1 LEDGF/p75-dependent DNA integration | TR-FRET IN-LEDGF/p75 DNA integration, Eu/Cy5 | 370,000 compounds, 0.64% hits | inhibition, % at 3.7 µM;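 active means inhibition above the screen-wide mean plus 3 SD, cut at about 13% in these data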;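 further: signal is the Cy5 over europium emission ratio at 671 and 618 nm; 0% = plate median of compound wells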
IN multimer up – HIV-1 integrase multimerization activation, counter-screen | TR-FRET HIV-1 integrase multimerization, biochemical | shares compounds with LEDGF integ inh | activation, % at 7.7 µM | AID 1053131 | 2,000 compounds, 17% hits; in the data active means activation above about 8.9%
TRFRET interf – optically interferes with TR-FRET readout in LEDGF counter-screen. 2,000 tested, under 10 active. shares compounds with LEDGF integ inh. inhibition, % at 7.7 µM. TR-FRET optical interference counterscreen, HIV-1 IN multimerization;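 active means inhibition above the mean over all tested compounds plus 3 SD, which no compound reached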;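 further: 0% = integrase with antibodies and DMSO and 100% = antibodies without integrase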
LEDGF integ conf – LEDGF/p75-dependent HIV-1 integration inhibition, confirmation | shares compounds with LEDGF integ inh | TR-FRET LEDGF/p75-dependent HIV-1 integration, biochemical | inhibition, % at 3.7 µM | 2,000 compounds, 36% hits; in the data active means inhibition above about 14%
Starred values were filed as active, the others as inactive; · = no result shown. The list is not random: actives were taken first. Their share in the collection is about 4.1%.

SMILES	UHRF1 MBD2 ctr	rCAG binder	PRMT1 FP inh	MBD2 inh	ABHD5 PLIN5 PPI	LEDGF integ inh	IN multimer up	TRFRET interf	LEDGF integ conf
O=C1C(N2CCOCC2)=C(n2nnc3ccccc32)C(=O)c2ccccc21	-4	3	7	-14	-16	40*	3	-11	45*
COc1ccc(-c2noc(C3CCCN(C(=O)N[C@@H]4C[C@H]4c4ccccc4)C3)n2)cc1 (some centres undefined)	-1	1	-3	5	·	2	·	·	·
Clc1ccc(-n2c(Cc3cccs3)nnc2SC/C=C/c2ccccc2)cc1	4	3	1	6	·	-2	·	·	·
CCOc1ccc(N(CC(=O)Nc2ccc3c(c2)OCCO3)S(=O)(=O)c2c(C)noc2C)cc1	-1	2	-6	-2	6	8	·	·	·
CC(=O)N1CCN(c2ccc(NCc3ccc(C)s3)cc2)CC1	0	8	11	1	-14	15*	6	-22	1
O=C(/C=C/c1ccc(F)cc1)N1CCCN(C(=O)/C=C/c2ccc(F)cc2)CC1	6	-4	1	3	1	25*	0	1	0
CC[C@]12c3[nH]c4cc(-c5ccco5)ccc4c3CCN1C(=O)[C@@H](CC(=O)NCCc1ccccn1)C[C@@H]2C(=O)N1CCN(C(=O)C2CC2)CC1	14	6	5	1	14	-1	·	·	·
Cc1ccc(NC(=O)c2ccccc2O)cc1	0	2	1	-2	-4	0	·	·	·
O=c1[nH]c(CN2CCc3ccccc32)nc2scc(-c3cccs3)c12	0	17	10	0	0	18*	1	-6	7
O=C(Cn1cnc2c(nnn2-c2ccccc2)c1=O)NCc1ccc(F)cc1	32*	14	-2	7	7	15*	6	-29	3
CN1CCN(c2ccc3c(c2)Oc2ccccc2CN(Cc2cn(Cc4cccc(C(F)(F)F)c4)nn2)S3(=O)=O)CC1	-1	8	-1	0	·	1	·	·	·
COc1ccc(C(=O)OCC(=O)c2ccc(C3CCCCC3)cc2)cc1	1	2	0	4	-4	1	·	·	·
Cc1c(C(=O)NCCC#N)sc(=O)n1Cc1ccc(C(=O)N(C)C)cc1	-1	0	3	3	-3	32*	-1	5	-5
CC(C)(C)OC(=O)NCc1cc2c(cc1/C=C/S(=O)(=O)NC1CCCC1)OCO2	0	0	-2	-2	·	2	·	·	·
C=CCN(Cc1ccc2c(c1)OCO2)C(C#CCCCC)C(C)C (centres undefined)	-1	·	1	2	·	-7	·	·	·
COc1ccc(C2C(C(C)=O)=C(C)N=c3s/c(=C\c4ccco4)c(=O)n32)c(OC)c1 (centres undefined)	-3	15	13	-2	5	15*	-1	7	0
Cn1c(NC(=O)c2ccccc2)nc(Cc2ccccc2)c1-c1ccccc1	1	1	-5	-6	·	23*	1	-3	31*
Nc1nonc1-c1nc2ccccc2n1CC(=O)O	2	-2	-3	3	-6	2	·	·	·
CN(Cc1ccco1)C(=O)c1cccc2c1C(=O)N(Cc1cccnc1)C2	-2	3	-3	2	·	6	·	·	·
COC(=O)/C(C#N)=C/c1ccc(OC(=O)c2ccccn2)cc1	1	3	3	0	0	14*	0	-2	0
CCOC(=O)C1(Cc2cccc(OC)c2)CCN(C/C=C/c2ccc(OC)cc2)CC1	2	-8	3	10	-2	0	·	·	·
COC(=O)[C@]12C[C@H](CC(=O)NCCCCc3ccccc3)C(=O)N(Cc3ccc4c(c3)OCO4)C1=C[C@H](C(C)C)O[C@@H]2C1CC1	1	6	0	-1	·	-3	·	·	·
COC(=O)C1=C(C)N(Cc2ccc(C(F)(F)F)cc2)C(=NCc2ccccc2C(F)(F)F)NC1c1ccc(Cl)cc1 (centres undefined)	1	5	5	-3	·	2	·	·	·
c1ccc(-c2cn3nc(-c4ccccc4)cnc3n2)cc1	0	0	-3	-2	2	90*	-1	2	-3
O=S1(=O)CC2c3ccccc3CCN2CN1CCc1ccccc1 (centres undefined)	0	0	-1	-3	·	0	·	·	·
SMILES	UHRF1 MBD2 ctr	rCAG binder	PRMT1 FP inh	MBD2 inh	ABHD5 PLIN5 PPI	LEDGF integ inh	IN multimer up	TRFRET interf	LEDGF integ conf
Cc1nnc(N/N=C\c2ccc(-c3cccc(C(=O)O)c3)o2)n1N	6	1	2	-5	-23	53*	5	-19	0
CCc1cccc(NC(=O)CCCCCC2NC(=O)NC2C)c1 (centres undefined)	-1	-4	1	-2	0	77*	-2	9	92*
N=C1/C(=C\c2coc3ccccc3c2=O)C(=O)N=C2SC(c3ccncc3)=NN12	-6	-42	-2	-4	16	25*	0	-1	62*
O=C(O)c1cc(-c2ccccc2)nc(-c2ccccc2)c1	1	15	-3	2	-6	15*	1	-5	-10
Cc1ccc(-n2c(SCC(=O)Nc3ccc4c(c3)OCCO4)nnc2-c2ccccn2)cc1	-1	2	-11	1	·	3	·	·	·
CSC1=NC2C(N1)N(C)C(=O)N2C (centres undefined)	-1	0	-1	1	2	35*	0	2	-2
COc1cc(C2C(C#N)=C(N)N(c3cccnc3)C3=C2C(=O)CCC3)ccc1O (centres undefined)	0	3	7	7	-12	0	·	·	·
O=C1NC2(CCCCCC2)C(=O)N1Cc1ccccc1Cl	2	-4	2	6	-14	28*	-1	3	-7
CCOC(=O)c1oc2c(C)c(O)ccc2c(=O)c1-c1nncn1-c1ccccc1	-3	0	2	-1	5	-1	·	·	·
Cc1ccc(N=Cc2cc3c(cc2O)OC(N)=C(C#N)C3c2ccccc2)cc1 (centres undefined)	-1	10	0	-2	-2	30*	4	-18	15*
COC(=O)C1=C(C)N(C)C(=NCc2ccc(OC)cc2)NC1c1cccc(Cl)c1 (centres undefined)	1	8	-5	-3	·	1	·	·	·
Nc1cc(=O)[nH]c(SCC(=O)NC2CCCCCCC2)n1	4	4	8	8	1	70*	-5	23	14*
COC(=O)c1ccccc1NC(=O)CSc1ncccn1	-1	0	-2	0	-2	-1	·	·	·
